Results published in publication PMC5540273 (PLoS ONE, 2017).

How the values were obtained:
Details in all cases: concentration: 1 μM, replicates: in singlicate; n = 1
[1] = system: CSNK1A1L
[2] = system: CSNK1A1
[3] = system: CSNK1D
[4] = system: CSNK1E
[5] = system: CSNK1G1
[6] = system: CSNK1G2
[7] = system: CSNK1G3
[8] = system: CSNK2A1
[9] = system: CSNK2A2
[10] = system: T1, CTK
T1 construct: gene MATK

[11] = system: DAPK1
[12] = system: DAPK2
[13] = system: DAPK3
[14] = system: T2, DCAMKL1
T2 construct: gene DCLK1

[15] = system: T3, DCAMKL2
T3 construct: gene DCLK2

[16] = system: T4, DCAMKL3
T4 construct: gene DCLK3

[17] = system: DDR1
[18] = system: DDR2
[19] = system: T5, DLK
T5 construct: gene MAP3K12

[20] = system: T6, DMPK2
T6 construct: gene CDC42BPG
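Further: KINOMEscan kinase panel screen.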

| SMILES | %Inh [1] [%] | %Inh [2] [%] | %Inh [3] [%] | %Inh [4] [%] | %Inh [5] [%] | %Inh [6] [%] | %Inh [7] [%] | %Inh [8] [%] | %Inh [9] [%] | %Inh [10] [%] | %Inh [11] [%] | %Inh [12] [%] | %Inh [13] [%] | %Inh [14] [%] | %Inh [15] [%] | %Inh [16] [%] | %Inh [17] [%] | %Inh [18] [%] | %Inh [19] [%] | %Inh [20] [%] |
| --- | --- | --- | --- | --- | --- | --- | --- | --- | --- | --- | --- | --- | --- | --- | --- | --- | --- | --- | --- | --- |
| O=C1NC(=O)C(N2CCc3ccccc32)=C1c1cccc(Cl)c1 [SB-408010] | 0 | 19 | 0 | 0 | 5 | 0 | 0 | 0 | 13 | 53 | 5 | 0 | 0 | 0 | 21 | 21 | 0 | 0 | 0 | 0 |
| Cc1c2ccc(N(C)c3ccnc(Nc4cccc(S(N)(=O)=O)c4)n3)cc2nn1Cc1ccccc1.Cl.Cl [GW787226] | 0 | 15 | 0 | 0 | 0 | 0 | 0 | 0 | 1 | 26 | 0 | 1 | 0 | 24 | 0 | 0 | 97.7 | 96.8 | 0 | 0 |
| Cn1ccc2ncnc(Oc3ccc(NC(=O)Nc4ccncc4)c(Cl)c3)c21 | 0 | 0 | 0 | 0 | 0 | 0 | 0 | 0 | 0 | 0 | 0 | 0 | 0 | 13 | 0 | 0 | 35 | 34 | 0 | 0 |
| O=C(NCCCN1CCOCC1)c1cccc(Nc2nccc(Nc3ccc(Oc4ccccc4)cc3)n2)c1 [GW663929] | 0 | 0 | 3 | 0 | 18 | 0 | 11 | 10 | 21 | 11 | 48 | 35 | 81 | 38 | 0 | 3 | 35 | 50 | 13 | 16 |
| N#Cc1c(N2CCOCC2)sc(-c2ccn[nH]2)c1-c1ccc(Cl)cc1 | 0 | 17 | 0 | 15 | 0 | 0 | 10 | 34 | 14 | 3 | 3 | 0 | 0 | 7 | 11 | 0 | 15 | 6 | 19 | 2 |
| Cc1ccc(NC(=O)c2ccnc(N3CCN(C)CC3)c2)cc1-c1ccc(C(=O)NCC2CC2)cc1 [GW775604] | 0 | 0 | 0 | 24 | 0 | 0 | 0 | 0 | 7 | 0 | 5 | 0 | 0 | 0 | 15 | 0 | 77 | 59 | 0 | 0 |
| O=C(Nc1cccc(-c2nn3ncccc3c2-c2ccnc(Nc3cccc(C(F)(F)F)c3)n2)c1)c1c(F)cccc1F [GSK299495] | 24 | 0 | 12 | 82 | 0 | 0 | 18 | 0 | 0 | 0 | 0 | 0 | 1 | 13 | 0 | 4 | 100 | 56 | 41 | 92.6 |
| NCC(NC(=O)c1cc(-c2cn[nH]c2)c(-c2ccnc3[nH]ccc23)s1)c1ccccc1.O=C(O)C(F)(F)F.O=C(O)C(F)(F)F (centres unmarked) [GSK1325775] | 87 | 93.3 | 91.9 | 99.4 | 55 | 90 | 81 | 15 | 33 | 0 | 71 | 37 | 87 | 6 | 0 | 0 | 0 | 43 | 37 | 89 |
| NS(=O)(=O)c1cccc(-c2ccc3nccc(-c4cccc(S(N)(=O)=O)c4)c3c2)c1 [GW867253] | 0 | 0 | 0 | 12 | 0 | 0 | 0 | 0 | 22 | 31 | 0 | 0 | 2 | 9 | 0 | 0 | 0 | 23 | 9 | 0 |
| Cc1cccc(-c2nc(-c3ccc(S(C)(=O)=O)cc3)sc2-c2ccncc2)c1 | 9 | 18 | 16 | 36 | 0 | 20 | 0 | 0 | 14 | 0 | 4 | 0 | 0 | 0 | 0 | 0 | 0 | 9 | 0 | 53 |
